About 13,000 (27%) of roughly 48,000 compounds showed an effect of 50% or more. The list shows a part of the results.
Each compound was assayed on Wolbachia pipientis (assay: Anti-Wolbachia Cell-Based Screen). Details: 5 µM.
Format: functional
Parameters: scale not given: in the data most compounds retested in dose-response had high values

SMILES | Percent Effect [%]
O=C(NCCN1CCCC(CO)C1)c1ccc2scnc2c1 (stereo not drawn) | -0.5362
COCCCNC(=O)CCn1nc(C)c2ccccc21 | 5.056
CCOCCS(=O)(=O)N(CC)Cc1ccc(Cl)s1 | -4.367
Cc1oncc1C(=O)N[C@@H]1CN(c2ncccn2)C[C@@H]2CCCO[C@@H]21.O=C(O)C(F)(F)F | -3.566
CC(=O)Nc1ccc(Cl)c(C(=O)N(C)C(C)c2nccs2)c1 (stereo not drawn) | 18.16
CCCS(=O)(=O)N1CCOC2(CCCN(c3ccc(C)nn3)C2)C1 (stereo not drawn) | 6.152
N#Cc1ccc(C(=O)N2CCCC3(C=Cc4ccccc4O3)CC2)cn1 (stereo not drawn) | 6.705
CC(NC(=O)CCCn1cnc2ccccc2c1=O)c1ncn[nH]1 (stereo not drawn) | 135.6
COc1ccc(Cl)cc1CN(C)CC(=O)/N=c1\cc[nH]n1C(C)C1CC1 (stereo not drawn) | -13.95
COc1ccccc1OCCC(=O)N1CCCC1Cn1cccn1 (stereo not drawn) | 114.3
COc1cc(F)ccc1C(C(=O)O)N(C)CCN1CCOCC1 (stereo not drawn) | -4.538
CC(=O)Nc1nc(CN(C)CC2CCCN2c2cccnn2)cs1 (stereo not drawn) | 10.35
CN(Cc1ccccc1)C(=O)CS(=O)(=O)Cc1ccc(Cl)c(Cl)c1 | -2.386
CCOCc1cccc(NCc2c[nH]nc2-c2cccnc2)c1 | -7.599
CCn1ccnc1S(=O)(=O)Cc1c(C)cc(C)c(C(C)=O)c1C | -13.95
COCCN1CCN(C(=O)NC2CC2)Cc2ccc(C)nc21.O=C(O)C(F)(F)F | -6.778
CNC(=O)CCc1cc(C)nc(C2CCN(c3ccccc3)CC2)c1 | 115.5
COCc1nc(CNC2CSCCSC2)no1 | 8.788
O=C(NC1CC1)c1cc(NC(=O)N2CCSCC2)ccc1Cl | -25.35
N#Cc1cc(NC(=O)c2ccccc2)ccc1N1CCC(O)CC1 | 8.386
Cc1cccc(CN2CC3(CCN(S(=O)(=O)C4CC4)CC3)OCC2=O)n1.O=C(O)C(F)(F)F | 102.5
Cc1nn(C)c(C)c1NC(=O)CNc1ccc(F)c(C(F)(F)F)c1 | -4.336
Cc1cnn(CC(=O)N2CCCN(Cc3cnn(C(C)C)c3)CC2)c1 | 117.3

SMILES | Percent Effect [%]
COCC(=O)N(C)Cc1ccc(OCc2cccs2)cc1 | 1.693
Cn1cccc1C(=O)N1CCc2ncnc(N3CCOCC3)c2CC1 | -2.151
CCCNC(=O)Cn1c(C)nn(C(C)(C)C)c1=O | -1.553
CNc1oc(-c2ccc(OC)c(S(=O)(=O)N3CCCCC3)c2)nc1C#N | -6.371
COc1ccccc1CCNC(=O)N(C)C(C)CS(C)(=O)=O (stereo not drawn) | -10.73
O=C(CCc1nnc2ccccn2c1=O)NCc1ccco1 | 105.9
c1ccc2sc(N3CCN(c4ncnc5c4CCC5)CC3)nc2c1 | -7.695
CC(C)(CNc1cc(F)ccc1F)S(C)(=O)=O | -17.31
CCc1nc2ccccc2c(=O)n1CC1(O)CCN(C(=O)COC)CC1.Cl | 76.81
CC(C)(C)c1nnc(CSc2ccccn2)o1 | 4.822
CCN1CCC2(CC1)CN(C(C)=O)c1ccc(C)cc12 | -4.945
CCOC1COC2(CCN(C(=O)c3cccc(C)n3)CC2)C1.O=C(O)C(F)(F)F (stereo not drawn) | 94.67
COCC1N(S(=O)(=O)c2cn(C)cn2)[C@H]2CC[C@]1(O)CC2 (stereo partly drawn) | 116.2
Cc1ccc2[nH]c(CN3CC[C@@H](N4CCN(C)CC4)[C@H](O)C3)c(C)c2c1 | 130.9
CCc1ccccc1CN1CC[C@@H](NC(=O)c2cccnc2)[C@H](O)C1 | -11.05
O=C(c1[nH]nc(C2CC2)c1Cl)N1CCCC1 | -9.749
CCOc1ccc2ccccc2c1CNCC1CCS(=O)(=O)C1.Cl (stereo not drawn) | -1.499
Cc1cc(N2CCc3c(ncn3C3CC3)C2)nc(N)n1 | 13.11
O=C(c1ccnnc1)N1CCC2(CCN(c3ccsc3)C2=O)C1 (stereo not drawn) | 3.217
O=C(O)c1ccnc(-c2ccnc(COc3ccc(Cl)cc3)n2)c1 | -21.17
CC(C)(N)c1cn([C@@H]2c3ccccc3C3(CCNCC3)[C@H]2O)nn1 | -37.53
O=C(c1ccccc1C(F)(F)F)N1C[C@@H](CN2CCOCC2)[C@@H](CO)C1 | -0.09435
O=C(NCCc1nncn1C1CC1)C1(c2ccccc2)CCC1 | -10.81

SMILES | Percent Effect [%]
CCC(CC)NC(=O)c1ccc2c(c1)C(c1nc[nH]n1)CN2S(C)(=O)=O (stereo not drawn) | -0.8083
c1cnnc(N2CCCC2CNCc2noc(C3CC3)n2)c1 (stereo not drawn) | 124.8
Cc1ccc(CN2C[C@@H]3CCCO[C@@H]3[C@H](NC(=O)CC3CC3)C2)s1.O=C(O)C(F)(F)F | 2.329
COCCN1C(=O)CO[C@H]2CN(Cc3ccccc3OC)C[C@H]21 | -3.474
Cc1cccc(C2CCCCN2C(=O)CCCS(C)(=O)=O)c1C (stereo not drawn) | -5.265
CCC(=O)NC(C)c1ccccc1C (stereo not drawn) | 111
CSc1ccc(-c2nc(CN3CCCC(CNC(C)=O)C3)c(C)o2)cc1 (stereo not drawn) | 24.94
CC(C)OCCN1CCc2cncnc2C1 | -3.318
Cc1ncsc1CN1CCC2(CC1)CC(=O)N(Cc1ccc(Cl)cc1)C2 | -0.4744
CNc1cccc(CC2COCCN(C(=O)c3cnn(C)c3)C2)n1 (stereo not drawn) | 151.8
CCc1nnc(CN2CCC3(CCC(=O)N(C4CCCC4)C3)CC2)o1 | 8.44
Cc1cc(C2CCC2)nc(N2CCC3(CC2)OCCCC3O)n1 (stereo not drawn) | -2.811
CCCn1nc2c(cc1=O)CN(Cc1nc(-c3ccoc3)no1)CC2 | 8.04
Cn1cccc1C(CNC(=O)c1ccc(F)cc1F)N1CCCCCC1 (stereo not drawn) | 2.493
COc1ccc(CCN2CCCC(CN(C)Cc3ccc(C)o3)C2)cc1 (stereo not drawn) | -2.586
CC(=O)N1CCCC1c1nc(C)no1 (stereo not drawn) | 122.1
CC(C)c1cc(CN(C)C(=O)CN2CCC(C(N)=O)CC2)no1 | 136.4
O=C(CC1CCCC1)N1CCCC(c2n[nH]c3nccnc23)C1 (stereo not drawn) | -9.091
O=C(O)C(F)(F)F.O=C1CCC2(CCCN(C(=O)Cc3cccnc3)C2)N1 (stereo not drawn) | -30.04
CCOCC(=O)N1CCC(c2nccn2CC2CC2)CC1 | 4.34
Cc1cc(C)n(CC2CN(CC(=O)NC3(C#N)CCCC3)CCO2)n1 (stereo not drawn) | 97.92
CC(=O)Nc1nc(C(=O)N2CCCCC2Cn2cc(C)cn2)cs1 (stereo not drawn) | 67.59

Source: ChEMBL document CHEMBL3988442, “University of Dundee, Small-Polar-MMV Screening Library” (2021)
